Tb PYK inh: T. brucei pyruvate kinase inhibition; Q57TT1; TbPYK enzyme, Kinase-Glo Plus ATP luminescence, 45 min; Potency, µM (highest dose often 76.8 µM), without a hit: top-dose activity, negative = inhibition, most hits filed as inhibitors; hit rate 0.12% among 410,000; AID 624173; note: potency is the fitted concentration of half-maximal effect; % is set by controls: 0 for no effect and ±100 for the full control effect; nearly all actives have a fitted effect of over 50% in size
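Quantitative HTS: titrated library compounds versus trypanosomal pyruvate kinase in TEA buffer (pH 7.2) containing KCl, MgCl2, BSA and Tween-20. Reactions were initiated with ADP, 130 uM final. Kinase-Glo Plus luminescence was read after 45 min at RT.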
LmPK inhibitor: blocks Leishmania mexicana pyruvate kinase activity | Q27686 | purified LmPK, Kinase-Glo ATP luminescence, 1 h | Potency, µM (doses to about 57.5 µM), for inactives: at the highest dose activity change, negative = inhibition, hits mostly inhibitors | hit rate 0.37% among 290,000 | AID 1721; note: potency is the fitted concentration of half-maximal effect; % is set by controls: 0 for no effect and ±100 for the full control effect
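Kinase-Glo luminescence read after 1 h RT reaction of 0.1 nM LmPK with 0.5 mM PEP and 0.1 mM ADP. Activity scaled between uninhibited and enzyme-free controls.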
Giardia FBPA inh: blocks Giardia fructose-bisphosphate aldolase activity | A8B2U2 | purified Giardia FBPA | Potency, µM (highest dose often 59.6 µM), for the others: at the highest dose activity, negative = inhibition, actives largely listed as inhibitors | hit rate 0.71% among 290,000 | AID 2451; note: potency is the fitted concentration of half-maximal effect; % is set by controls: 0 for no effect and ±100 for the full control effect; nearly all actives have a fitted effect of over 55% in size
Target sequence (A8B2U2 whole entry, looked up): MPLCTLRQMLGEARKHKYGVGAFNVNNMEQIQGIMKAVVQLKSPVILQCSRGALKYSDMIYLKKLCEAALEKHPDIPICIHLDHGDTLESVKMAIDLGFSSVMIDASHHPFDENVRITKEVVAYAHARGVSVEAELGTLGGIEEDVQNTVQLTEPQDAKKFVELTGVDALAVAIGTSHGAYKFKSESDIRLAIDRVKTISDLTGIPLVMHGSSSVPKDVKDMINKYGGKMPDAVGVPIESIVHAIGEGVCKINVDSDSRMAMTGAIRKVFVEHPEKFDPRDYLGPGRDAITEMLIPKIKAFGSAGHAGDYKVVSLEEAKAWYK
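Giardia FBPA (40 nM reagent) was preincubated 10 min at RT with compound (up to 57.5 uM final), then substrate plus GAPDH/TPI/NAD/arsenate coupling system with diaphorase/resazurin was added; resorufin fluorescence (525/598 nm) was read after 20 min.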
CHX counter: affects cycloheximide protein synthesis inhibition readout, counter-screen; hit rate 12% among 300,000; max response, %; cell reporter, cycloheximide protein synthesis inhibition counterscreen; AID 2314; in the data active = max response mostly above about 13%, no sharp cut-off; inactive = mostly below about 14%; note: read at 38.3 µM for the half of the compounds with a filed dose; 0% is about no effect
Sm TGR inh: blocks Schistosoma mansoni thioredoxin glutathione reductase; purified TGR, DTNB reduction, TNB absorbance 405 nm; hit rate 3% among 360,000; Potency, µM (titrated, usually from 114 µM), for the others: at the top dose activity change, negative = inhibition, usual class: inhibitors; Q962Y6; note: potency is the fitted concentration of half-maximal effect; % is set by controls: 0 for no effect and ±100 for the full control effect; nearly all actives have a fitted effect of over 60% in size
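First, TGR (20 nM dispensed) and NADPH were mixed with compound. Second, a 15 min room-temperature incubation followed. Third, further NADPH and then DTNB were added to start the reaction. Finally, TNB absorbance was monitored kinetically.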
Shiga toxin inh: blocks Shiga toxin action in Vero cells | Vero cells, Shiga toxin protein synthesis inhibition reporter | inhibition, % at 38.7 µM | hit rate 9.2% among 290,000 | AID 2315; in the data active = inhibition mostly above about 28%, no sharp cut-off; inactive = mostly below about 43%; note: 0% is about no effect
Numbers without * were called inactive; ? = inconclusive; · = not tested or not shown. The full list was thinned out, with hits kept by preference. Unless noted, calls come from the whole dose curve; as a rule, active = well fitted curve in the direction sought with a large enough effect; inconclusive = small, poorly fitted or top-dose-only effect, or another doubt; inactive = no such curve, though single readings can be large; an effect the other way counts as inactive or inconclusive.

SMILES	Tb PYK inh	LmPK inhibitor	Giardia FBPA inh	CHX counter	Sm TGR inh	Shiga toxin inh
OCCCNc1cc(-c2ccnc(Nc3cccc(Cl)c3)n2)ccn1	-2.7%	-1.0%	-3.8%	23.3*	25.4%	36.9*
COc1ccc(C(=O)NNC(=O)C2(C)CC2(Br)Br)cc1 (configuration not stated)	-8.7%	3.4%	3.3%	26.2*	-29.4%	35.2*
Oc1c(C(c2ccc(Cl)cc2)N2CCCC2)cc(Cl)c2cccnc12 (configuration not stated)	-0.7%	3.6%	?	4.8	3.16µM*	2.1
O=C(COC(=O)c1cccnc1Cl)c1ccc(Cl)cc1Cl	-9.0%	-7.4%	1.0%	-4.2	-1.1%	-16.1
COc1ccc(CCNC(=O)c2cc3ccccc3oc2=O)cc1	4.1%	7.7%	8.9%	28.5*	-19.8%	33.8*
COc1ccc(NC(=O)c2ccc(-c3ccc([N+](=O)[O-])cc3)o2)cc1	-4.2%	0.3%	-23.0%	8.7	?	27.7
O=c1[nH]c(COc2ccc(Cl)cc2Cl)nc2ccccc12	3.4%	3.1%	·	37.7*	-30.7%	41.3*
CCc1ccccc1N1C(=O)N(Cc2cccc(Cl)c2)c2ccccc2S1(=O)=O	11.7%	·	·	·	5.7%	·
COc1ccc(Cl)cc1NC(=O)c1cc(=O)c2cc(C)cc(C)c2o1	10.3%	·	·	·	-2.8%	·
COc1cc(CN(C)CC2CCCN(CCc3cccc(C(F)(F)F)c3)C2)ccc1O (configuration not stated)	-3.9%	2.5%	2.6%	1.1	28.2µM*	4.7
O=C(O)c1ccc(CNS(=O)(=O)c2ccc3ccccc3c2)cc1	0.2%	-0.7%	-15.9%	29.7	2.3%	54.7*
CCN1C(=O)[C@H]2[C@@H](c3ccc(-c4ccc(OC)cc4)c(OC)c3)N[C@@](Cc3ccccc3)(C(=O)OC)[C@H]2C1=O	8.0%	·	·	·	·	·
Cn1nc(-c2ccccc2F)c2cc(C(=O)NCc3ccccc3Cl)sc21	6.7%	·	·	·	-5.6%	·
COc1ccc(NC(=O)CSc2nc3c(c(=O)[nH]2)CCC3)cc1	-1.9%	·	·	·	-5.0%	·
CC(=O)Oc1ccc(Oc2ccc(-c3noc(C)n3)cc2)cc1	6.6%	-6.3%	-10.2%	32.1*	-7.6%	82.6*
O=c1nc2sc3ccccc3n2c(=O)n1-c1cccc(Cl)c1	1.4%	2.0%	-2.2%	19.3	-0.1%	36.6
COc1ccc(OCC(=O)Nc2ccc(O)c(-c3nc4ccccc4s3)c2)cc1	0.4%	·	·	·	0.1%	·
CNCc1ccccc1Sc1cc(O)ccc1O	?	?	?	-2.7	3.55µM*	-7.2
CN(CCOc1ccc(-c2ccn(S(=O)(=O)c3ccc(Cl)cc3)n2)cc1)c1ccccn1	-6.1%	-1.5%	-1.8%	6.9	0.0%	10.8
O=C(CNCc1cccs1)Nc1ccc(S(=O)(=O)N2CCCCC2)cc1	11.6%	-3.6%	?	-1.5	-0.3%	-10.3
COc1ccc(OC)c(NC(=O)Cc2ccc(NC3=NC4CS(=O)(=O)CC4S3)cc2)c1 (configuration not stated)	-3.0%	-0.3%	-28.4%	-2.1	0.6%	11.7
Cc1nc2ccccc2n2c(O)c(CC(=O)O)cc12	5.2%	3.7%	-3.9%	-1.1	35.5µM*	6.2
CCOC(=O)c1c(N)sc(C(=O)OC)c1C	-1.0%	2.0%	-3.3%	17.0	·	39.6
COc1cc(/C=C(/C#N)c2nc3ccccc3[nH]2)ccc1Oc1ncccc1[N+](=O)[O-]	-1.8%	0.4%	-4.6%	13.0*	13.5%	24.0
O=c1c2ccccc2nc(SCc2ccccc2F)n1C1CCCC1	-13.1%	2.4%	5.4%	-3.0	-1.5%	-0.5
SMILES	Tb PYK inh	LmPK inhibitor	Giardia FBPA inh	CHX counter	Sm TGR inh	Shiga toxin inh
CCOc1ccc(S(=O)(=O)NCCC(=O)NCC(c2ccco2)N2CCCCC2)cc1 (configuration not stated)	4.5%	·	·	·	-2.4%	·
COc1ccc(C2C=C3CNS(=O)(=O)C3CC2OC(=O)c2cccs2)cc1 (configuration not stated)	·	·	1.6%	9.1	·	-10.5
CN=C1N(C)C[C@@H]2[C@@H]3C(=O)N(C)C(=O)[C@@H]3[C@](C)(C(=O)OC)N12	2.6%	·	·	·	·	·
Cc1nn(-c2ccc(Cl)cc2)c(=O)c2ccccc12	-2.8%	1.3%	1.4%	48.4*	·	98.0*
O=C(CSCc1ccccn1)Nc1ccccc1	-0.3%	-5.6%	-8.8%	22.4*	8.1%	37.8*
Cc1ccc(NC(=O)NCc2ccccn2)cc1	1.0%	-1.0%	2.9%	34.6*	·	74.7*
CC(=O)c1cccc(NC(=S)NC(=O)c2ccc(Cl)cc2)c1	4.4%	3.9%	-26.9%	62.9*	-20.1%	65.5*

Screening results: PubChem BioAssay, National Center for Advancing Translational Sciences (NCATS)
